Drawing on the supplement of paper PMC12808144, this text covers cell viability for 49 compounds.

One assay deals with NHEM-hTERT. Description: cell viability relative to DMSO control (fraction of DMSO control); higher = less cytotoxic, active = 0.5 or less. As to conditions: 1 µM; 120 h. In outline:
(§1)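 Cells in 40 µl per well went into 384-well plates pre-spotted acoustically with a TargetMol library of 315 approved anti-cancer drugs, each at 1 µM in duplicate, for 120 h. Seeding was 2500/well for NHEM-hTERT immortalized melanocytes and 1500/well for patient-derived Mel-DCC-11 and its resistant subline Mel-DCC-11-R, which was run alone and with 8 µM of its selecting drug. Luminescence was read with ATPlite 1step. Viability was normalised to vehicle-treated controls and averaged over duplicates.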

For another assay, the system named is Mel-DCC-11-R. Put plainly: cell viability relative to DMSO control (fraction of DMSO control); higher = less cytotoxic, active = 0.8 or less. As to conditions: 1 µM, 120 h. In outline: as §1

Counter-ions that a name gives are not always drawn. Values without a mark were called inactive.

Regarding `CC(C)C[C@H](NC(=O)CNC(=O)c1cc(Cl)ccc1Cl)B(O)O` [Ixazomib], in the assay with NHEM-hTERT, the cell viability is 0.0856 (active).
The same measure, in the same setting: the value for `Nc1nc([O-])c2c(CCc3ccc(C(=O)N[C@@H](CCC(=O)[O-])C(=O)[O-])cc3)c[nH]c2n1.[Na+].[Na+]` [Pemetrexed disodium] was 1.05.
Regarding `COc1cc2c(Nc3ccc(Br)cc3F)ncnc2cc1OCC1CCN(C)CC1` [Vandetanib], the results for the cell viability in the assay with NHEM-hTERT, with Mel-DCC-11-R (vemurafenib co-treatment 0 µM) and with Mel-DCC-11-R (vemurafenib co-treatment 8 µM) were 1.02, 1.29 and 1.01, respectively.
The corresponding values for `CC/C(=C(\c1ccc(O)cc1)c1ccc(OCCNC)cc1)c1ccccc1` [(E/Z)-Endoxifen] are 0.88, 1.15 and 1.14.
As for `C[C@@H]1O[C@@H](OC[C@H]2O[C@@H](Oc3c(-c4ccc(O)c(O)c4)oc4cc(O)cc(O)c4c3=O)[C@H](O)[C@@H](O)[C@@H]2O)[C@H](O)[C@H](O)[C@H]1O` [Rutin], in the assay on NHEM-hTERT, the cell viability is 1.09.
Turning to `C/C=C1/NC(=O)[C@H]2CSSCC/C=C/[C@H](CC(=O)N[C@H](C(C)C)C(=O)N2)OC(=O)[C@H](C(C)C)NC1=O` [Romidepsin], the cell viability in the assay on NHEM-hTERT was 0.0685 (active); in the assay with Mel-DCC-11-R (vemurafenib co-treatment 0 µM) it was 0.0525 (active); in the assay with Mel-DCC-11-R (vemurafenib co-treatment 8 µM), 0.0432 (active).
As for `Cl.Cl.O=C1c2c(O)ccc(O)c2C(=O)c2c(NCCNCCO)ccc(NCCNCCO)c21` [Mitoxantrone hydrochloride], the cell viability with NHEM-hTERT was 0.797; in the assay with Mel-DCC-11-R (vemurafenib co-treatment 0 µM) it was 1.14; with Mel-DCC-11-R (vemurafenib co-treatment 8 µM), 0.477 (active).
On to `CNCc1ccc(-c2[nH]c3cc(F)cc4c3c2CCNC4=O)cc1.O=P(O)(O)O` [Rucaparib Phosphate], for which the cell viability is 0.996 with NHEM-hTERT, 0.916 in the assay with Mel-DCC-11-R (vemurafenib co-treatment 0 µM) and 1.11 in the assay with Mel-DCC-11-R (vemurafenib co-treatment 8 µM).
The corresponding values for `Nc1nc(=O)c2c(CCc3ccc(C(=O)N[C@@H](CCC(=O)[O-])C(=O)[O-])cc3)c[nH]c2[nH]1.[Na+].[Na+]` [Pemetrexed Disodium Hydrate] are 0.995, 1.11 and 1.13.
The corresponding values for `COC(=O)/C=C/C(=O)OC` [Dimethyl fumarate] are 1.33, 1.06 and 1.13.
In the case of `CC(=O)c1c(C)c2cnc(Nc3ccc(N4CCNCC4)cn3)nc2n(C2CCCC2)c1=O.Cl` [Palbociclib hydrochloride], the results for the cell viability with NHEM-hTERT, in the assay on Mel-DCC-11-R (vemurafenib co-treatment 0 µM) and with Mel-DCC-11-R (vemurafenib co-treatment 8 µM) were 1.05, 1.46 and 1.08, respectively.
The corresponding values for `Nc1ncn([C@H]2C[C@H](O)[C@@H](CO)O2)c(=O)n1` [Decitabine] are 0.907, 1.31 and 0.968.
In the same order, the values of `N#CC[C@@H](C1CCCC1)n1cc(-c2ncnc3[nH]ccc23)cn1` [S-Ruxolitinib] are 0.987, 1.01 and 1.28.
Consider `O=C(O)CCc1nc2ccccc2[nH]1` [Procodazole], for which the cell viability with NHEM-hTERT was 1.02.
On to `Cc1cc(Nc2ncc(Cl)c(Nc3ccccc3S(=O)(=O)C(C)C)n2)c(OC(C)C)cc1C1CCNCC1`, for which the cell viability in the assay with NHEM-hTERT is 0.88; with Mel-DCC-11-R (vemurafenib co-treatment 0 µM), 1.17; in the assay on Mel-DCC-11-R (vemurafenib co-treatment 8 µM), 0.873.
In the same order, the values of `C=CC(=O)N1CCC[C@@H](n2nc(-c3ccc(Oc4ccccc4)cc3)c3c(N)ncnc32)C1` [Ibrutinib] are 1.05, 0.855 and 0.733 (active).
In the same order, the values of `COc1cc(C[C@H]2C(=O)OC[C@@H]2Cc2ccc(OC)c(OC)c2)ccc1O` [Arctigenin] are 1.21, 1.01 and 0.855.
As to `Cc1[nH]c2ccccc2c1CCNCc1ccc(/C=C/C(=O)NO)cc1` [Panobinostat], the cell viability with NHEM-hTERT is 0.339 (active).
With `Cl.Cl.Cl.Cl.Cl.Cl.Cl.Cl.c1cc(CN2CCCNCCNCCCNCC2)ccc1CN1CCCNCCNCCCNCC1` [AMD 3100 octahydrochloride], the cell viability is 1.14 with NHEM-hTERT, 0.999 in the assay on Mel-DCC-11-R (vemurafenib co-treatment 0 µM) and 0.984 with Mel-DCC-11-R (vemurafenib co-treatment 8 µM).
In the same order, the values of `S=c1nc[nH]c2nc[nH]c12` [Mercaptopurine] are 1.07, 0.876 and 0.993.
Consider `COc1ccc(/C=C\c2cc(OC)c(OC)c(OC)c2)cc1OP(=O)([O-])[O-].[Na+].[Na+]` [Fosbretabulin Disodium], for which the cell viability was 0.64 with NHEM-hTERT, 0.57 (active) with Mel-DCC-11-R (vemurafenib co-treatment 0 µM) and 0.421 (active) with Mel-DCC-11-R (vemurafenib co-treatment 8 µM).
With `N.N.O=C([O-])C1(C(=O)[O-])CCC1.[Pt+2]` [Carboplatin], the cell viability is 1.05 in the assay on NHEM-hTERT, 0.973 with Mel-DCC-11-R (vemurafenib co-treatment 0 µM) and 1.23 in the assay with Mel-DCC-11-R (vemurafenib co-treatment 8 µM).
For the compound `CN(N=O)C(=O)N[C@@H]1[C@@H](O)[C@H](O)[C@@H](CO)O[C@@H]1O` [Streptozocin], the cell viability in the assay on NHEM-hTERT is 1.11; in the assay with Mel-DCC-11-R (vemurafenib co-treatment 0 µM), 0.976; in the assay with Mel-DCC-11-R (vemurafenib co-treatment 8 µM) it was 1.1.
As for `C1=C/COCc2cc(ccc2OCCN2CCCC2)Nc2nccc(n2)-c2cccc(c2)COC/1` [Pacritinib], the cell viability with NHEM-hTERT was 1.04; with Mel-DCC-11-R (vemurafenib co-treatment 0 µM) it was 1.46; in the assay with Mel-DCC-11-R (vemurafenib co-treatment 8 µM) it was 1.06.
In the same order, the values of `CCCCCCCCCCCC1=C(O)C(=O)C=C(O)C1=O` [Embelin] are 1.01, 1.07 and 1.15.
In the same order, the values of `CC(=O)O[C@]1(C(C)=O)CC[C@H]2[C@@H]3C=C(C)C4=CC(=O)CC[C@]4(C)[C@H]3CC[C@@]21C` [Megestrol acetate] are 1.04, 1.13 and 1.
Regarding `CC[C@@]1(O)C(=O)OCc2c1cc1n(c2=O)Cc2cc3c(CN(C)C)c(O)ccc3nc2-1.Cl` [Topotecan hydrochloride], the cell viability with NHEM-hTERT was 0.768; in the assay on Mel-DCC-11-R (vemurafenib co-treatment 0 µM) it was 0.645 (active); in the assay with Mel-DCC-11-R (vemurafenib co-treatment 8 µM) it was 0.339 (active).
In the same order, the values of `Cc1nc2ccc(CN(C)c3ccc(C(=O)N[C@@H](CCC(=O)O)C(=O)O)s3)cc2c(=O)[nH]1` [Raltitrexed] are 1.03, 1.16 and 1.09.
The corresponding values for `O=C1CCC(N2C(=O)c3ccccc3C2=O)C(=O)N1` (stereo not drawn) [Thalidomide] are 1.1, 0.897 and 0.589 (active).
With `CS(=O)(=O)c1ccc(C(=O)Nc2ccc(Cl)c(-c3ccccn3)c2)c(Cl)c1` [Vismodegib], in the assay on NHEM-hTERT, the cell viability was 0.961.
`NC1CCCCC1N.O=C([O-])C(=O)[O-].[Pt+2]` (stereo not drawn) [Oxaliplatin]: the cell viability in the assay on NHEM-hTERT is 1.05; in the assay on Mel-DCC-11-R (vemurafenib co-treatment 0 µM) it was 1.01; with Mel-DCC-11-R (vemurafenib co-treatment 8 µM) it was 1.12.
Turning to `COC(=O)c1ccc2c(c1)NC(=O)/C2=C(\Nc1ccc(N(C)C(=O)CN2CCN(C)CC2)cc1)c1ccccc1` [Nintedanib], the cell viability in the assay with NHEM-hTERT was 0.909; in the assay with Mel-DCC-11-R (vemurafenib co-treatment 0 µM) it was 1.01; in the assay with Mel-DCC-11-R (vemurafenib co-treatment 8 µM) it was 0.803.
As to `CNC(=O)c1cc(Oc2ccc(NC(=O)Nc3ccc(Cl)c(C(F)(F)F)c3)cc2)ccn1.Cc1ccc(S(=O)(=O)O)cc1` [Sorafenib tosylate], the cell viability in the assay on NHEM-hTERT is 0.904.
For `O=c1[nH]c(=O)n([C@H]2C[C@H](O)[C@@H](CO)O2)cc1C(F)(F)F` [Trifluridine], the cell viability with NHEM-hTERT is 1.12; in the assay on Mel-DCC-11-R (vemurafenib co-treatment 0 µM) it was 1.24; in the assay on Mel-DCC-11-R (vemurafenib co-treatment 8 µM), 1.06.
Consider `CS(=O)(=O)c1ccc(C2=C(c3ccccc3)C(=O)OC2)cc1` [Rofecoxib], for which the cell viability with NHEM-hTERT was 0.925; in the assay with Mel-DCC-11-R (vemurafenib co-treatment 0 µM), 0.862; in the assay on Mel-DCC-11-R (vemurafenib co-treatment 8 µM) it was 0.825.
For the compound `CN(C)CCOc1ccc(/C(=C(/CCCl)c2ccccc2)c2ccccc2)cc1` [Toremifene], the cell viability was 0.904 in the assay on NHEM-hTERT, 0.887 with Mel-DCC-11-R (vemurafenib co-treatment 0 µM) and 1.26 with Mel-DCC-11-R (vemurafenib co-treatment 8 µM).
The corresponding values for `COc1cc(N2CCC(N3CCN(C)CC3)CC2)ccc1Nc1ncc(Cl)c(Nc2ccccc2P(C)(C)=O)n1` [Brigatinib] are 0.91, 1.08 and 0.867.
In the same order, the values of `Oc1c(I)cc(Cl)c2cccnc12` [Clioquinol] are 0.798, 0.866 and 0.847.
The corresponding values for `COc1cccc2c1C(=O)c1c(O)c3c(c(O)c1C2=O)C[C@@](O)(C(C)=O)C[C@@H]3O[C@H]1C[C@H](N)[C@H](O)[C@H](C)O1.Cl` [Daunorubicin hydrochloride] are 0.363 (active), 0.0677 (active) and 0.0387 (active).
As to `COc1ccc([C@@H]2CC(=O)c3c(O)cc(O)cc3O2)cc1O` [Hesperetin], the cell viability is 0.971 in the assay with NHEM-hTERT, 0.891 in the assay with Mel-DCC-11-R (vemurafenib co-treatment 0 µM) and 1.05 with Mel-DCC-11-R (vemurafenib co-treatment 8 µM).
For `O=c1cc[nH]c(=O)[nH]1` [Uracil], the cell viability with NHEM-hTERT was 1.1; in the assay with Mel-DCC-11-R (vemurafenib co-treatment 0 µM) it was 0.875; in the assay on Mel-DCC-11-R (vemurafenib co-treatment 8 µM) it was 1.01.
As to `Nc1ccc(F)cc1NC(=O)c1ccc(CNC(=O)/C=C/c2cccnc2)cc1` [Chidamide], the cell viability with NHEM-hTERT is 0.668; in the assay on Mel-DCC-11-R (vemurafenib co-treatment 0 µM) it was 1.34; with Mel-DCC-11-R (vemurafenib co-treatment 8 µM) it was 1.16.
For `Cc1ccc(-c2ncc(Cl)cc2-c2ccc(S(C)(=O)=O)cc2)cn1` [Etoricoxib], the cell viability was 1.17 in the assay on NHEM-hTERT, 1.11 in the assay with Mel-DCC-11-R (vemurafenib co-treatment 0 µM) and 1.06 in the assay on Mel-DCC-11-R (vemurafenib co-treatment 8 µM).
Regarding `C[C@@H]1C[C@H]2[C@@H]3CCC4=CC(=O)C=C[C@]4(C)[C@@]3(F)[C@@H](O)C[C@]2(C)[C@@]1(O)C(=O)COP(=O)([O-])[O-].[Na+].[Na+]` [Dexamethasone Sodium Phosphate], the cell viability is 1.2 in the assay with NHEM-hTERT, 1.16 in the assay with Mel-DCC-11-R (vemurafenib co-treatment 0 µM) and 0.927 in the assay on Mel-DCC-11-R (vemurafenib co-treatment 8 µM).
The corresponding values for `NC(=O)c1cccc2cn(-c3ccc([C@@H]4CCCNC4)cc3)nc12` [Niraparib] are 0.932, 1.06 and 1.08.
With `CN(C)C(=O)COC(=O)Cc1ccc(OC(=O)c2ccc(N=C(N)N)cc2)cc1.CS(=O)(=O)O` [Camostat mesilate], the cell viability in the assay on NHEM-hTERT was 0.975; in the assay with Mel-DCC-11-R (vemurafenib co-treatment 0 µM), 1.1; in the assay on Mel-DCC-11-R (vemurafenib co-treatment 8 µM), 1.21.
For the compound `COc1cc2ncnc(Nc3ccc(F)c(Cl)c3)c2cc1OCCCN1CCOCC1` [Gefitinib], the cell viability with NHEM-hTERT was 0.905; in the assay on Mel-DCC-11-R (vemurafenib co-treatment 0 µM) it was 0.893; in the assay on Mel-DCC-11-R (vemurafenib co-treatment 8 µM) it was 0.629 (active).
The corresponding values for `O=C1c2c(O)ccc(O)c2C(=O)c2c(NCCNCCO)ccc(NCCNCCO)c21` [Mitoxantrone] are 0.695, 1.26 and 0.574 (active).
In the same order, the values of `Cl.N=C1CCCN1Cc1[nH]c(=O)[nH]c(=O)c1Cl` [Tipiracil hydrochloride] are 0.914, 0.816 and 0.877.
